TGFb SMAD3 inh: blocks TGF-b signaling; 410,000 compounds, 1.2% hits; HepG2 CAGA-GFP TGF-b/SMAD3 reporter, GFP fluorescence, 18 h; TGF-beta stimulated, 500 pg/mL final; Potency, µM (titrated, usually from 46.1 µM), for inactives: at the top dose activity, negative = inhibition, most hits filed as inhibitors; note: % is set by controls: 0 for no effect and ±100 for the full control effect; nearly all actives have a fitted effect of over 65% in size
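Cell-based qHTS in HEPG2 carrying a CAGA-GFP Smad reporter; compounds added before 500 pg/mL final TGF-beta, 18 h incubation at 37 degrees C, GFP fluorescence quantified per cell by imaging cytometry.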
HT1080 IDH1KD tx: kills HT-1080 cells with IDH1 knockdown | HT-1080 IDH1 knockdown viability, ATP luminescence, 48 h | Potency, µM (titrated, usually from 46.1 µM), for inactives: top-dose activity, negative = toxicity, actives largely listed as cytotoxic | 360,000 compounds, 2% hits;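 note: 0% = DMSO wells and -100% = cell-free medium wells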
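Knockdown cells (IDH1KD HT-1080) received compounds 2 h after plating at 750 cells/well and were kept 48 h at 37 °C in 5% FBS RPMI. A CellTiter-Glo luminescence read gave % activity for curve fitting.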
DT40 TDP1 no CPT: qHTS for Inhibitors of human tyrosyl-DNA phosphodiesterase 1 (TDP1): qHTS in cells in absence of CPT; DT40 Tdp1-/- hTDP1 cells, no CPT, ATP luminescence, 48 h; AID 686978, 2013; 420,000 compounds, 15% hits; Potency, µM (highest dose often 46.2 µM), for the others: at the top dose activity change, negative = growth inhibition, usual class: inhibitors; note: % is set by controls: 0 for no effect and ±100 for the full control effect; nearly all actives have a fitted effect of over 55% in size
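Growth kinetics read by CellTiter-Glo luminescence after ≥48 hr at 37 °C. Cells: DT40 Tdp1-/- stably carrying human TDP1, 400 per well, compound exposure in the absence of CPT (DMSO vehicle).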
HT1080-NT tox: kills 2HG-producing HT-1080-NT fibrosarcoma cells. AID 686970. Potency, µM (titrated, usually from 46.1 µM), for the others: at the top dose activity, negative = less viability, most hits filed as cytotoxic. HT-1080-NT fibrosarcoma viability, CellTiter-Glo ATP luminescence, 48 h. 360,000 compounds, 1.6% hits;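 note: NT is the 2HG producing partner of a matched IDH1 knockdown line; 0% = DMSO-treated cells and -100% = media-only wells without cells; nearly all actives have a fitted effect of over 55% in size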
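Fibrosarcoma NT cells, 750 per well in 5% FBS RPMI, were exposed to compound for 48 hours. Viability: CellTiter-Glo luminescence.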
HepG2 tox: counter-screen for TGF-b inhibitors: cytotoxicity in HepG2 cells; HepG2 CAGA-GFP viability, ATP luminescence, 18 h; Potency, µM (titrated, usually from 46.1 µM), inactives show top-dose activity change, negative = cytotoxicity, hits mostly cytotoxic; 410,000 compounds, 0.76% hits
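CellTiter-Glo luminescence gave cytotoxicity after 18 hours at 37 degrees C. The cells were HepG2 CAGA-GFP in 1% FBS DMEM, stimulated with 500 pg/mL TGF-beta after compound addition. %Activity was normalised to no-cell wells (complete cell-killing) and DMSO (no toxicity), and curves were fitted and classified.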
DT40 TDP1 CPT: growth inhibition of DT40 Tdp1-/-;hTDP1 cells with camptothecin (screen for TDP1 inhibitors) | Potency, µM (top dose mostly 46.2 µM), for the others: at the top dose activity change, negative = growth inhibition, hits mostly inhibitors | 420,000 compounds, 12% hits | chicken DT40 Tdp1-/-;hTDP1 cells + 20 nM CPT, ATP luminescence, 48 h | AID 686979; note: % is set by controls: 0 for no effect and ±100 for the full control effect; nearly all actives have a fitted effect of over 55% in size
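Cell growth measured by CellTiter-Glo luminescence after a minimum 48 h, 37 C compound exposure with 20 nM CPT in Tdp1-knockout DT40 cells stably expressing hTDP1, seeded 400/well; qHTS titration format.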
An asterisk follows results filed as active. Hits are enriched below; roughly 17% of the tested compounds scored in any of these assays. Calls come from the whole dose curve; as a rule, active = well fitted curve in the direction sought with a large enough effect; inconclusive = small, poorly fitted or top-dose-only effect, or another doubt; inactive = no such curve, though single readings can be large; an effect the other way counts as inactive or inconclusive. Potency is the fitted concentration of half-maximal effect.

For O=C(CSc1nc2ccccc2s1)N/N=C/c1ccc(C(=O)O)cc1 the results were TGFb SMAD3 inh -34%, HT1080 IDH1KD tx 1%, DT40 TDP1 no CPT inconclusive, HT1080-NT tox 0%, HepG2 tox -38% and DT40 TDP1 CPT -9%.
For O=C1C(Cc2ccccc2)Nc2ncnc(N3CCc4ccccc4C3)c2N1Cc1ccccc1 (configuration not stated) the results were TGFb SMAD3 inh -26%, HT1080 IDH1KD tx -10%, DT40 TDP1 no CPT 16µM*, HT1080-NT tox -19%, HepG2 tox -19% and DT40 TDP1 CPT inconclusive.
Screening CCc1ccc(CNC(=O)CN2C(=O)CCn3nc(-c4cn(C)c5ccccc45)cc32)cc1 returned TGFb SMAD3 inh -6%, DT40 TDP1 no CPT -21%, HepG2 tox -2% and DT40 TDP1 CPT 16µM*.
For COc1ccc(OC)c(CNc2ncnc3onc(C)c23)c1 the results were TGFb SMAD3 inh -13%, DT40 TDP1 no CPT inconclusive, HepG2 tox -16% and DT40 TDP1 CPT inconclusive.
Screening O=c1c2ccccc2oc2cc(-c3ccc4[nH]ccc4c3)ccc12 returned TGFb SMAD3 inh inconclusive, HT1080 IDH1KD tx 3.7µM*, DT40 TDP1 no CPT 2.1µM*, HT1080-NT tox inconclusive, HepG2 tox -39% and DT40 TDP1 CPT 1.8µM*.
`C[N+]1(C)CCN(CC(O)(c2ccccc2)C2CCCCC2)CC1` (configuration not stated) gave DT40 TDP1 no CPT -15% and DT40 TDP1 CPT 2%.
Screening CCn1c2c(c(=O)n3ncc(C(=O)N4CCN(c5ccc(Cl)cc5)CC4)c13)CN(Cc1ccc(OC)cc1)CC2 returned TGFb SMAD3 inh inconclusive, DT40 TDP1 no CPT 1.6µM*, HepG2 tox -34% and DT40 TDP1 CPT 2.3µM*.
For COc1ccc(NC(=O)c2c(NCc3sccc3C)sc3c2CCCC3)c(OC)c1 the results were TGFb SMAD3 inh inconclusive, DT40 TDP1 no CPT 13µM*, HepG2 tox -13% and DT40 TDP1 CPT 21µM*.
For CC1(CC(=O)N/N=C/c2cc([N+](=O)[O-])c(O)cc2O)OCCO1 the results were TGFb SMAD3 inh -15%, HT1080 IDH1KD tx -18%, DT40 TDP1 no CPT inconclusive, HT1080-NT tox -3%, HepG2 tox 0% and DT40 TDP1 CPT inconclusive.
`COC(=O)c1ccc(C23CC4(C2)[C@H](CN(Cc2ccc(-c5ccccc5)cc2)[C@@H]4c2ccccc2)C3c2ccc(C(F)(F)F)cc2)cc1` (some centres not stated) gave TGFb SMAD3 inh -24%, HT1080 IDH1KD tx 8%, DT40 TDP1 no CPT inconclusive, HT1080-NT tox 12%, HepG2 tox 1% and DT40 TDP1 CPT inconclusive.
Screening CCOC(=O)c1cnc2ccc(C)cc2c1Nc1ccc(OCc2ccccc2Cl)cc1 returned TGFb SMAD3 inh -24%, DT40 TDP1 no CPT 23µM*, HepG2 tox -24% and DT40 TDP1 CPT inconclusive.
For O=C(/C=C/c1ccco1)c1ccccc1O the results were TGFb SMAD3 inh -5%, HT1080 IDH1KD tx 0%, DT40 TDP1 no CPT -27%, HT1080-NT tox -6%, HepG2 tox -10% and DT40 TDP1 CPT -4%.
For Cc1cc2nc(-c3ccccc3)c(Cc3cccc(F)c3)n2c(C)c1Br the results were TGFb SMAD3 inh inconclusive, HT1080 IDH1KD tx -25%, DT40 TDP1 no CPT 16µM*, HT1080-NT tox -20%, HepG2 tox -10% and DT40 TDP1 CPT inconclusive.
Screening Cc1ccc(S(=O)(=O)N(CC(=O)Nc2cccnc2)c2cccc(Br)c2)cc1 returned TGFb SMAD3 inh -29%, HT1080 IDH1KD tx inconclusive, DT40 TDP1 no CPT 16µM*, HT1080-NT tox inconclusive, HepG2 tox -49% and DT40 TDP1 CPT inconclusive.
Screening CC(c1cccs1)N(C(=O)Nc1ccccc1)C1CCCCC1 (configuration not stated) returned TGFb SMAD3 inh -1%, HT1080 IDH1KD tx 15%, DT40 TDP1 no CPT 14µM*, HT1080-NT tox 15%, HepG2 tox -23% and DT40 TDP1 CPT 16µM*.
Screening CC1CCc2c(sc3nnn(CC(=O)Nc4cccc(C(F)(F)F)c4)c(=O)c23)C1 (configuration not stated) returned TGFb SMAD3 inh inconclusive, DT40 TDP1 no CPT 21µM*, HepG2 tox -21% and DT40 TDP1 CPT inconclusive.
Screening CC(C)(C)OC(=O)N1CCCC(C(=O)Nc2cccc(C(=O)NCCCc3ccccc3)c2)C1 (configuration not stated) returned TGFb SMAD3 inh -22%, HT1080 IDH1KD tx -1%, DT40 TDP1 no CPT inconclusive, HT1080-NT tox 4%, HepG2 tox -7% and DT40 TDP1 CPT inconclusive.
Screening CC(OC(=O)c1ccccc1OCC(=O)Nc1ccc(Br)cc1)C(=O)NC1CCCC1 (configuration not stated) returned HT1080 IDH1KD tx 11%, DT40 TDP1 no CPT 10µM*, HT1080-NT tox 6% and DT40 TDP1 CPT 8.9µM*.
CC1=C(C(=O)Nc2ccccc2)C(c2ccc(F)cc2)n2nc(SCc3cc(C)ccc3C)nc2N1 (configuration not stated) was read as TGFb SMAD3 inh 8%, DT40 TDP1 no CPT -17%, HepG2 tox -30% and DT40 TDP1 CPT -17%.
For CC(C)(C)c1ccc(S(=O)(=O)N2CCCCC2)cc1 the results were TGFb SMAD3 inh -21%, HT1080 IDH1KD tx 0%, DT40 TDP1 no CPT inconclusive, HT1080-NT tox 6%, HepG2 tox 7% and DT40 TDP1 CPT inconclusive.
Screening Cc1ccc2[nH]cc(C(O)c3c[nH]c4ccc(C)cc34)c2c1 returned TGFb SMAD3 inh 10µM*, DT40 TDP1 no CPT inconclusive, HepG2 tox 10% and DT40 TDP1 CPT inconclusive.
COc1ccccc1NC(=O)c1oc2ccccc2c1NC(=O)COc1cccc(C)c1 was read as TGFb SMAD3 inh -22%, DT40 TDP1 no CPT 1%, HepG2 tox -7% and DT40 TDP1 CPT -9%.
